From the supplement of paper PMC6555819 come the findings set out here.

The first assay deals with PPARg homodimer (NR concentration 180 nM). In words: PBM binding z-score (relative to random genomic background probes); higher = stronger binding; sequences stand for … in GC…GCGATTGACAGCGTAGAATGAAGG
In short, it runs like this:
(§1)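 The probes on custom Agilent 4×180K protein-binding microarrays were double-stranded, with 34-nt variable regions bearing direct-repeat seeds, single-nucleotide variants, half-site ablations and random human genomic background sequences. Incubation lasted 1 h with ligand-free nuclear receptor dimers in PBS pH 7.4, 2% milk, 0.02% Triton X-100, 1 mM DTT, 0.2 mg/mL BSA and 0.4 mg/ml salmon testes DNA. Antibodies against each partner (one per run) detected bound dimers, and fluorescence scans were regression-normalized. Binding z-scores take the random background probes as reference.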
CGTCAAAGTTCAACCAAGGTAACGTAAAGCACGC yielded a PBM binding z-score of 3.1.

On to GATACAGGGTCAGTTAGAGGCCAGAGTATGGAAA, for which the PBM binding z-score worked out at 2.89.

ACATGTAGGTTAGCTGGGGTCATTCAGACTAGGC had a PBM binding z-score of 6.39.

Turning to TCTATTAGTTGATTAGGGCAAACGAAACAGCGGA, the PBM binding z-score is 0.195.

In turn, AGTCAAAGTTCAGGACGAGGTAACCTAAAGCACG yielded a PBM binding z-score of 2.47.

The sequence CGTCCAAGGTCAGGGAGGTCAGTGAATGCCGAGT showed a PBM binding z-score of 4.71.

GCGACTGGGGCATCAGCAGGTTAACATAACTTAA came in with a PBM binding z-score of 0.292.

In turn, CCTACTGGGCCAAGGTCATTGATCAGTCAAAGCA registered a PBM binding z-score of 1.27.

Consider TAGCCTAGGTCATGCGGGCCAGTCTAGTGTCGGC, for which the PBM binding z-score was 0.871.

Sequence ATCGAAAGGTCGAAGGTGAGTTTACCCACCCGAA gave a PBM binding z-score of 1.48.

For the sequence GCAGACAGGTGAAACGTAGGTAACTCAGGGTGGC, the PBM binding z-score is -0.211.

On to TCATACAGGTGAAGGTAACTCAGGTACGCAGTCG, for which the PBM binding z-score worked out at 1.14.

With TAGCCTAGGTCATTCAGGGGCCAATATAGAAAGC, the PBM binding z-score is 2.49.

CCTCACGGGTCAAGGTTATAGCACGGGTGGTACG had a PBM binding z-score of 2.07.

In turn, TCGAGTGGGTTAGTCGGGGCATTCAGCCAACATA returned a PBM binding z-score of 0.359.

Regarding CAAACTAGGCCAAAGGTCAAAGTCGAGCCAACCA, the PBM binding z-score came out at 2.88.

Take CAAACTAGGGCACCGGAAGGTCAAAGTCCGCATG: the PBM binding z-score was determined as 1.96.

Regarding CTCGAAATGTCGGTTGAGGTGAGTATACGGATAA, the PBM binding z-score worked out at 0.0152.

A further assay relates to PXR:RXRa (NR concentration 270 nM, RXRa partner concentration 90 nM). The assay is described as above. In short, it runs like this: as §1
CCTAGTGGGCCATTCAGAGGTCATTGATCATATG showed a PBM binding z-score of 4.94.

Take TAGCCTAGGTCATGGTCCAGTATACCACGCGAAC: the PBM binding z-score is 1.64.

In turn, CAAACTAGGTCAAAGGTCTAAGTCGAGCCAACCA had a PBM binding z-score of 3.11.

With CCTACTGGGCCATCAGGTCATAGATATCAACGTT, the PBM binding z-score stood at 1.15.

Sequence TCTATTAGTTGGTTAGGGCAACCGAAACAGCGGA registered a PBM binding z-score of 0.158.

With CGTCCAAGGTTAGCAGGTCAGTGAAAGCGACGTG, the PBM binding z-score was 1.18.

Consider GGTGCTAGGTCAGGTTGGTCAGCTAACGGGTACG, for which the PBM binding z-score was determined as 0.63.

Sequence TTACCAAGGTGGGCTGAGGTCGTTGATCCAACTC had a PBM binding z-score of 2.86.

For CAAACTAGGTCAAAGGTCATAGTCGAGCCAACCA, the PBM binding z-score came to 7.06.

GCTGTTAGTTGAAAGGGCAACCGAATGATTCTCG: the PBM binding z-score worked out at 0.665.

CGAACTAGGTCAGCCAGGACAGTGAATACATTGA registered a PBM binding z-score of 0.744.

The sequence CCTACTGGGCCATCAGGTCATGGATATCAACGTT gave a PBM binding z-score of 1.58.

Sequence GGAACGAGGGCATTCGAGTTGATGGCATGGCGAT yielded a PBM binding z-score of 3.26.

With TAGCCTTGGTCAGATCGGGCCAGTATACGCTATA, the PBM binding z-score was -0.578.

Sequence AGAATGAGGTTAAGATCAGGGACACAGAATACAT displayed a PBM binding z-score of 1.54.

On to AGTCAAAGTTCACTAGGTGACGTAAGATTCAGCT, for which the PBM binding z-score was 4.22.

In turn, GCTGCTAGGTCAACTGATGGTCAGTTAAAGCTCG had a PBM binding z-score of 1.64.

In the case of GGCACGAGGGCATTCGAGTTGATAGCATGGCGAT, the PBM binding z-score worked out at 3.77.

In turn, ACTCGGAGGACAAAGGTCAGAGCAACGCCAGTGA displayed a PBM binding z-score of 3.99.

Turning to ACTCGGAGAACAAAGGTCAGAGCTACGCCAGTGA, the PBM binding z-score was 3.41.

In the case of TAGCCTAGGTCATGGGCCCGTATACCACGCGAAC, the PBM binding z-score was determined as 1.92.

Turning to ATATGTAGATTAAGGGTCATTCAGGTTGGTTCGC, the PBM binding z-score is 4.89.

Regarding CGTCAAAGTTCAACCAAGGTAACGTAAAGCACGC, the PBM binding z-score was 5.55.

The sequence GATACAGGGTCAGTTAGAGGCCAGAGTATGGAAA displayed a PBM binding z-score of 2.85.

On to ACATGTAGGTTAGCTGGGGTCATTCAGACTAGGC, for which the PBM binding z-score was 6.77.

In turn, TCTATTAGTTGATTAGGGCAAACGAAACAGCGGA returned a PBM binding z-score of 0.343.

AGTCAAAGTTCAGGACGAGGTAACCTAAAGCACG: the PBM binding z-score was 2.74.

On to CGTCCAAGGTCAGGGAGGTCAGTGAATGCCGAGT, for which the PBM binding z-score was 6.02.

The sequence GCGACTGGGGCATCAGCAGGTTAACATAACTTAA returned a PBM binding z-score of 0.289.

CCTACTGGGCCAAGGTCATTGATCAGTCAAAGCA registered a PBM binding z-score of 3.3.

In turn, TAGCCTAGGTCATGCGGGCCAGTCTAGTGTCGGC showed a PBM binding z-score of 1.4.

The sequence ATCGAAAGGTCGAAGGTGAGTTTACCCACCCGAA displayed a PBM binding z-score of 4.03.

With GCAGACAGGTGAAACGTAGGTAACTCAGGGTGGC, the PBM binding z-score is -0.374.

Regarding TCATACAGGTGAAGGTAACTCAGGTACGCAGTCG, the PBM binding z-score stood at 0.814.

Consider TAGCCTAGGTCATTCAGGGGCCAATATAGAAAGC, for which the PBM binding z-score was 3.08.

The sequence CCTCACGGGTCAAGGTTATAGCACGGGTGGTACG returned a PBM binding z-score of 3.03.

As for TCGAGTGGGTTAGTCGGGGCATTCAGCCAACATA, the PBM binding z-score was determined as 0.291.

Take CAAACTAGGCCAAAGGTCAAAGTCGAGCCAACCA: the PBM binding z-score turned out to be 5.56.

In turn, CAAACTAGGGCACCGGAAGGTCAAAGTCCGCATG yielded a PBM binding z-score of 4.06.

For CTCGAAATGTCGGTTGAGGTGAGTATACGGATAA, the PBM binding z-score was determined as 0.0277.

The subject of another assay is PXR homodimer (NR concentration 270 nM). The assay is described as above. The gist of the method:
as §1
Sequence CCTAGTGGGCCATTCAGAGGTCATTGATCATATG came in with a PBM binding z-score of 2.6.

As to TAGCCTAGGTCATGGTCCAGTATACCACGCGAAC, the PBM binding z-score was -0.02.

CAAACTAGGTCAAAGGTCTAAGTCGAGCCAACCA yielded a PBM binding z-score of 0.0192.

Take CCTACTGGGCCATCAGGTCATAGATATCAACGTT: the PBM binding z-score turned out to be 0.269.

For TCTATTAGTTGGTTAGGGCAACCGAAACAGCGGA, the PBM binding z-score was 0.345.

For CGTCCAAGGTTAGCAGGTCAGTGAAAGCGACGTG, the PBM binding z-score was -0.346.

GGTGCTAGGTCAGGTTGGTCAGCTAACGGGTACG showed a PBM binding z-score of 0.481.

In the case of TTACCAAGGTGGGCTGAGGTCGTTGATCCAACTC, the PBM binding z-score came out at 0.257.

In turn, CAAACTAGGTCAAAGGTCATAGTCGAGCCAACCA returned a PBM binding z-score of 1.04.

In turn, GCTGTTAGTTGAAAGGGCAACCGAATGATTCTCG came in with a PBM binding z-score of 0.0448.

As for CGAACTAGGTCAGCCAGGACAGTGAATACATTGA, the PBM binding z-score was -0.0382.

As to CCTACTGGGCCATCAGGTCATGGATATCAACGTT, the PBM binding z-score worked out at 0.00422.

In turn, GGAACGAGGGCATTCGAGTTGATGGCATGGCGAT showed a PBM binding z-score of 1.55.

Regarding TAGCCTTGGTCAGATCGGGCCAGTATACGCTATA, the PBM binding z-score was -0.538.

AGAATGAGGTTAAGATCAGGGACACAGAATACAT had a PBM binding z-score of 0.664.

In turn, AGTCAAAGTTCACTAGGTGACGTAAGATTCAGCT came in with a PBM binding z-score of 2.57.

As for GCTGCTAGGTCAACTGATGGTCAGTTAAAGCTCG, the PBM binding z-score is -0.519.

As for GGCACGAGGGCATTCGAGTTGATAGCATGGCGAT, the PBM binding z-score was 1.72.

In turn, ACTCGGAGGACAAAGGTCAGAGCAACGCCAGTGA yielded a PBM binding z-score of 0.422.

Turning to ACTCGGAGAACAAAGGTCAGAGCTACGCCAGTGA, the PBM binding z-score came out at 0.0377.

In the case of TAGCCTAGGTCATGGGCCCGTATACCACGCGAAC, the PBM binding z-score is -0.637.

The sequence ATATGTAGATTAAGGGTCATTCAGGTTGGTTCGC had a PBM binding z-score of 2.6.

CGTCAAAGTTCAACCAAGGTAACGTAAAGCACGC returned a PBM binding z-score of 4.15.

For the sequence GATACAGGGTCAGTTAGAGGCCAGAGTATGGAAA, the PBM binding z-score is 1.17.

As for ACATGTAGGTTAGCTGGGGTCATTCAGACTAGGC, the PBM binding z-score turned out to be 5.5.

Take TCTATTAGTTGATTAGGGCAAACGAAACAGCGGA: the PBM binding z-score stood at 0.106.

Regarding AGTCAAAGTTCAGGACGAGGTAACCTAAAGCACG, the PBM binding z-score turned out to be 1.53.

As for CGTCCAAGGTCAGGGAGGTCAGTGAATGCCGAGT, the PBM binding z-score was 10.3.

For GCGACTGGGGCATCAGCAGGTTAACATAACTTAA, the PBM binding z-score is -0.239.

As to CCTACTGGGCCAAGGTCATTGATCAGTCAAAGCA, the PBM binding z-score was determined as 0.534.

Turning to TAGCCTAGGTCATGCGGGCCAGTCTAGTGTCGGC, the PBM binding z-score was -0.585.

ATCGAAAGGTCGAAGGTGAGTTTACCCACCCGAA had a PBM binding z-score of 1.02.

With GCAGACAGGTGAAACGTAGGTAACTCAGGGTGGC, the PBM binding z-score was -0.933.

TCATACAGGTGAAGGTAACTCAGGTACGCAGTCG came in with a PBM binding z-score of 0.508.

TAGCCTAGGTCATTCAGGGGCCAATATAGAAAGC showed a PBM binding z-score of 0.116.

CCTCACGGGTCAAGGTTATAGCACGGGTGGTACG displayed a PBM binding z-score of 0.458.

In turn, TCGAGTGGGTTAGTCGGGGCATTCAGCCAACATA displayed a PBM binding z-score of 0.241.

As to CAAACTAGGCCAAAGGTCAAAGTCGAGCCAACCA, the PBM binding z-score was determined as 0.846.

Regarding CAAACTAGGGCACCGGAAGGTCAAAGTCCGCATG, the PBM binding z-score was 0.773.

For CTCGAAATGTCGGTTGAGGTGAGTATACGGATAA, the PBM binding z-score is -0.637.
